Values without a mark were called inactive. Inconclusive results are not listed. Active and inactive are the calls of the source. Unless noted, calls follow the shape of the dose curve; as a rule, active = well fitted curve in either direction with a large enough effect (not every such curve was filed as active); inconclusive = small, poorly fitted or top-dose-only effect, or another doubt; inactive = flat fitted curve, though single readings scatter.

Results on 9 compounds are retold here after PubChem BioAssay (NCATS).

Assay [1] has as its target Lysosomal acid glucosylceramidase (Homo sapiens) (UniProt P04062). In words: Glucocerebrosidase-p2 (AID 348; in the data active = potency below about 10 µM; also: potency is read from the fitted curve at half-maximal effect). Particulars: purified GBA, blue fluorogenic substrate, 40 min. A digest of the protocol:
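Normal human glucocerebrosidase (0.2 nM) with blue fluorogenic substrate (80 uM final) in citrate/phosphate pH 5.9 with 10mM sodium taurocholate, 0.01% tween-20; 40 min RT, NaOH/glycine stop; fluorescence Ex 365/Em 440; AC50 from a titration from 0.6 nM upwards.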

The nature of assay [2]: AP1 Signaling Pathway (AID 357).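 Also: ME-180 reporter cells stimulated with EGF at its EC50 level; % is scaled to controls: 0 for no effect and ±100 for the full control effect.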 As to conditions: ME-180 AP-1-bla reporter, EGF-induced, beta-lactamase ratio, 5 h; at 7.69 µM (top of the series) unless noted. An outline of the steps:
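Beta-lactamase reporter under AP-1 response element, ME-180 background. Stimulus: EC50 EGF. Compound exposure 5 h, 37 °C. Detection: CCF4, 2.5 h RT, 460/530 nm. Values: AC50 from titration.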

The target of assay [3] is Cytochrome P450 1A2 (Homo sapiens) (UniProt P05177). In words: p450-cyp1a2 (AID 410; calls by dose curve; also: potency is read from the fitted curve at half-maximal effect;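 as to activity change, negative = inhibition: -100% = full effect of reference inhibitor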). As to conditions: recombinant CYP1A2, luciferin-ME demethylation, luminescence; series mostly up to 57 µM. An outline of the steps:
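O-Demethylation of luciferin 6' methyl ether by human CYP1A2 is monitored as luciferase luminescence. Substrate sits at Km (100uM); enzyme is 20nM. Values are scaled to 57 uM furafylline as maximal inhibition.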

The nature of assay [4]: NFAT Signaling Pathway (AID 444).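 Also: carbachol stimulus at about its EC50 of 1 µM final; % is scaled to controls: 0 for no effect and ±100 for the full control effect.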 Particulars: Jurkat NFAT-bla M1, carbachol, beta-lactamase ratio, 5 h; at 7.69 µM (top of the series) unless noted. An outline of the steps:
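Jurkat cells with NFAT-driven β-lactamase reporter and co-expressed M1 receptor, stimulated with carbachol (final 1 uM, ~EC50), compound titration, 5 h at 37 °C. CCF4 loaded 1 h at RT; 460/530 nm ratio gave %activity and AC50.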

A short description of assay [5]: Stat Signaling Pathway (AID 446).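 Also: ME-180 cervical cancer cells given 40 pM IL-6 alongside compound; SIE-controlled beta-lactamase reporter measured as 460/530 nm FRET emission ratio; % is scaled to controls: 0 for no effect and ±100 for the full control effect.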 As to conditions: ME-180 (cervical carcinoma) SIE beta-lactamase reporter, IL-6 stimulated, 5 h; at 7.69 µM (top of the series) unless noted. A digest of the protocol: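 Overnight-plated ME-180 cells bearing a STAT Inducible Element beta-lactamase reporter; 5 h co-exposure to compound and 40 pM IL-6; values normalized to 300 pM IL-6 and 125 nM JAK inhibitor controls.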

Assay [6] has as its target Glucocorticoid receptor (Homo sapiens) (UniProt P04150). In words: GR-EFC Redistribution (AID 451; calls by dose curve; also: potency is read from the fitted curve at half-maximal effect). As to conditions: CHO-K1 GR-EFC translocation, beta-gal luminescence, 2 h. A digest of the protocol:
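CHO-K1 cells expressing nuclear EA and GR-ED fragments of b-gal; compounds titrated up to 46 uM final, 2 h at 37 C. GR nuclear translocation read as complemented b-gal luminescence after 1 h RT detection.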

Assay [7] deals with Mitogen-activated protein kinase 10 (Mus musculus) (UniProt Q61831). Kind of assay: JNK3 AlphaScreen Assay (AID 530).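 Also: kinase came from lysate of stimulated human HepG2 cells; signal reports phosphorylation of biotinylated GST-cJun 1-79 at Ser73 with 10 µM ATP; % is scaled to controls: 0 for no effect and ±100 for the full control effect.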 As to conditions: JNK3 lysate, c-Jun phosphorylation; series mostly up to 57.1 µM. A digest of the protocol:
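Activity was read by AlphaScreen after JNK3-containing HepG2 lysate (cytokine pre-activated) phosphorylated biotinylated GST-cJun with 10 uM ATP at room temperature. Phospho-Ser73 cJun antibody with Protein-A acceptor beads provided detection.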

Assay [8] has as its target 3',5'-cyclic-AMP phosphodiesterase 4B (Homo sapiens) (UniProt Q07343). Kind of assay: qHTS Assay for Inhibitors of PDE-IV (AID 607; active = well fitted activation curve with a large enough effect in the main read-out, with a control signal flat, not every such curve was filed as active; also: % of control where 0% means no effect). Particulars: HEK293 ACTOne CNG channel cells, membrane potential fluorescence; series mostly up to 22.9 µM. A digest of the protocol:
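Live HEK293 cells with a modified cyclic nucleotide-gated (CNG) channel report intracellular cAMP via membrane-potential dye fluorescence (ex 535/em 590 nm). Endogenous PDE-IV was targeted. Compounds were tested at up to 22.9 uM final; RO 20-1724 100 uM served as control.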

Assay [9] concerns the target Cytochrome P450 3A4 (Homo sapiens) (UniProt P08684). In words: qHTS Assay for Activators of Cytochrome P450 3A4 (AID 885; active = well fitted curve in the direction sought with a large enough effect; an effect the other way counts as inactive or inconclusive; also: nearly all actives have a fitted effect of over 65% in size; also: potency is read from the fitted curve at half-maximal effect). Particulars: recombinant CYP3A4, Luciferin-PPXE luminescence, 60 min; series mostly up to 57.1 µM. An outline of the steps:
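Using 20nM recombinant human CYP3A4 in potassium phosphate (200mM), substrate Luciferin-PPXE at 25uM, luminescent luciferin detection followed a 60-min RT NADPH reaction; data scaled to 57 uM ketoconazole.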

Assay [10] in a line: Primary qHTS for small molecule stabilizers of the endoplasmic reticulum resident proteome: Secreted ER Calcium Modulated Protein (SERCaMP) assay (AID 1508630; active = well fitted curve in the direction sought with a large enough effect; an effect the other way counts as inactive or inconclusive; also: % is scaled to controls: 0 for no effect and ±100 for the full control effect). As to conditions: SH-SY5Y GLuc-SERCaMP (Gaussia luciferase released on ER calcium loss) secretion, thapsigargin, luminescence; series mostly up to 38.4 µM. An outline of the steps:
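The SH-SY5Y reporter protocol was run at 3 concentrations up to 38.3 uM (primary) or 11 concentrations (follow-up): 16 h compound, 100 nM thapsigargin for 4 h, then extracellular luciferase luminescence.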

In assay [11] the target is Cytochrome P450 3A4 (Homo sapiens) (UniProt P08684). Kind of assay: qHTS Assay for Inhibitors and Substrates of Cytochrome P450 3A4 (AID 884; active = well fitted curve in the direction sought with a large enough effect; an effect the other way counts as inactive or inconclusive; also: nearly all actives have a fitted effect of over 50% in size; also: potency is read from the fitted curve at half-maximal effect). Particulars: recombinant CYP3A4, Luciferin-PPXE luminescence; series mostly up to 57.1 µM. An outline of the steps: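 Luminescent readout of luciferin produced by CYP3A4 (20 nM) dealkylation of Luciferin-PPXE, 25 uM (its KM). NADPH-driven reaction ran 60 min at RT after 10 min compound preincubation; data scaled to 57 uM ketoconazole as 100% inhibition.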
Sequence of Cytochrome P450 3A4 (Homo sapiens) (P08684 whole entry, looked up): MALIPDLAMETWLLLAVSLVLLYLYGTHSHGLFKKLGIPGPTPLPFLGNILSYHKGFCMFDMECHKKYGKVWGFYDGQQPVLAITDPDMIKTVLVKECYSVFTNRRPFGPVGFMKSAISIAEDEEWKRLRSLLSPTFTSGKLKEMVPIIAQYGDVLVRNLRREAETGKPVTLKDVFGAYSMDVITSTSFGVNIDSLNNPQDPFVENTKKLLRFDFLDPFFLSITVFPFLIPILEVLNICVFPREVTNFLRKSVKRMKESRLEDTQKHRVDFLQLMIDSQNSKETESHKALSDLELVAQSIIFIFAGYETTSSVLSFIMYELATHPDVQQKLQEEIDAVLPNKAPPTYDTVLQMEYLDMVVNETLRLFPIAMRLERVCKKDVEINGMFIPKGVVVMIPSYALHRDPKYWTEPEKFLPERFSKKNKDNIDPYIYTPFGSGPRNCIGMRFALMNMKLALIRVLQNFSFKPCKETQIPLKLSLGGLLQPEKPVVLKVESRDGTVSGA

Sequence of Cytochrome P450 1A2 (Homo sapiens) (P05177 whole entry, looked up): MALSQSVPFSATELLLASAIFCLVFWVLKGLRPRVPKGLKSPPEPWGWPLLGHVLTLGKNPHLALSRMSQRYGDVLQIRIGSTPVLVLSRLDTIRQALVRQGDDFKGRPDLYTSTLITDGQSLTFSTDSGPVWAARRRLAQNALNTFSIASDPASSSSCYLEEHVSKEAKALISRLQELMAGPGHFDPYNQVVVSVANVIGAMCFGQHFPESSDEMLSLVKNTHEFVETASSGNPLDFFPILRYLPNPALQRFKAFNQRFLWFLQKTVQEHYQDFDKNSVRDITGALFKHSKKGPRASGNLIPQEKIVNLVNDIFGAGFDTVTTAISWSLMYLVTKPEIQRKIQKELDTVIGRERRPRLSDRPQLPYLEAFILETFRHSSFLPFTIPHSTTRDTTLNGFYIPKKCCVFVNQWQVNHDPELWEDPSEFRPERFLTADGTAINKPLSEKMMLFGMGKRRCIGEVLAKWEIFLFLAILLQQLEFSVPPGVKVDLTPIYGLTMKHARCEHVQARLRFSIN
Sequence of Lysosomal acid glucosylceramidase (Homo sapiens) (P04062 whole entry, looked up): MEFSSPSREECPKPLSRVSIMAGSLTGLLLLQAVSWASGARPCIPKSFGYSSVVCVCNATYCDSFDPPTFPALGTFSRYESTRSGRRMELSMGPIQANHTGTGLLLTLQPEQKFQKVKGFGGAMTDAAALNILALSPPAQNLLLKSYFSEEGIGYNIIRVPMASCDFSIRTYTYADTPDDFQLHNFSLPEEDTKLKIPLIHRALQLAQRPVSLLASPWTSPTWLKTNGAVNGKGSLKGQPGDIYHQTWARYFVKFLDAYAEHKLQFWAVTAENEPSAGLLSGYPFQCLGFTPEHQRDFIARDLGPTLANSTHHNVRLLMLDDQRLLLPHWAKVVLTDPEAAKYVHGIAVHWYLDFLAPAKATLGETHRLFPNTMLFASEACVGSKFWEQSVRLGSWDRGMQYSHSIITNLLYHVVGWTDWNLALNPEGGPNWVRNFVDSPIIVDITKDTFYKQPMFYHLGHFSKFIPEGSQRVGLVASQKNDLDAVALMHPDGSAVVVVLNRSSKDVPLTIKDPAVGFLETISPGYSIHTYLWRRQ
Sequence of Glucocorticoid receptor (Homo sapiens) (P04150 whole entry, looked up, the tested form may be a part): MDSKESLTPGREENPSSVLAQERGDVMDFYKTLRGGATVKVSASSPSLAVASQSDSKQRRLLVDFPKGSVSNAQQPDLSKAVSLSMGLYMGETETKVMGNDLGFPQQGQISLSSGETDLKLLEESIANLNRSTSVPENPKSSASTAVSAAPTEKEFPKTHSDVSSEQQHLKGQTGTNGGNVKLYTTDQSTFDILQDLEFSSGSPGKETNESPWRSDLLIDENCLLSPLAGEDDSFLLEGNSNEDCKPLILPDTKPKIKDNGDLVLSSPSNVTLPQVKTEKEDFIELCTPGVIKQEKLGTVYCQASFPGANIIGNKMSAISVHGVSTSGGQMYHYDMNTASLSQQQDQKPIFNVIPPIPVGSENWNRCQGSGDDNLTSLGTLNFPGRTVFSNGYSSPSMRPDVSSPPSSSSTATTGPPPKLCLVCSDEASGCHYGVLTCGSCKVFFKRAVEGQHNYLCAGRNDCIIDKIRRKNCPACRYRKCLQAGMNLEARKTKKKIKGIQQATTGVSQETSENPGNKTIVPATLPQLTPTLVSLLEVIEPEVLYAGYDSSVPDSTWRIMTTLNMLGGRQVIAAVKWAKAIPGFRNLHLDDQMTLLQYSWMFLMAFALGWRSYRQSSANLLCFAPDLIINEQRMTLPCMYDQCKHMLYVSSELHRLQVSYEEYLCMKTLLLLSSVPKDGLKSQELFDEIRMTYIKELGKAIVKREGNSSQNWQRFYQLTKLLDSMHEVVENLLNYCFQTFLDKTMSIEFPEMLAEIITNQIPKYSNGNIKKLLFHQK
Sequence of 3',5'-cyclic-AMP phosphodiesterase 4B (Homo sapiens) (Q07343 whole entry, looked up): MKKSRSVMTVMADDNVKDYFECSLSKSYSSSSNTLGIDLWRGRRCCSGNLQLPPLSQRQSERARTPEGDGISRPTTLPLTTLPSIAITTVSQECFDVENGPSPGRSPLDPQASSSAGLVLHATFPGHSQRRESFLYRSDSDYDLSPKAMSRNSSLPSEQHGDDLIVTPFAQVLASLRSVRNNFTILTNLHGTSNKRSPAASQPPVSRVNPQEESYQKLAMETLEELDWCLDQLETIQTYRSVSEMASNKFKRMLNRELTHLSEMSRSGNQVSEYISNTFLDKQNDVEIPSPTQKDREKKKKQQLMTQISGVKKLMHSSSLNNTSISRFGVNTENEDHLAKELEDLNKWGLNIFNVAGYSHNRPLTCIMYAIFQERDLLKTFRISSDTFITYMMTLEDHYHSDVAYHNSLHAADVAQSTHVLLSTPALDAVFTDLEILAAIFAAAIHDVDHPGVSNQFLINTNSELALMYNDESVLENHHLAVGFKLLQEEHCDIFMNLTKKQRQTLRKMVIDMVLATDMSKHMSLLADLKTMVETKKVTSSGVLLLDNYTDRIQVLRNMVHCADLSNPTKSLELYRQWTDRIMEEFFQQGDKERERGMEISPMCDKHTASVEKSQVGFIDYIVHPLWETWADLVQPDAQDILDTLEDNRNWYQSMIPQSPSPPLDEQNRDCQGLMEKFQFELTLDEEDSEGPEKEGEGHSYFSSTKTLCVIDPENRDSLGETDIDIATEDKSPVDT

Take `O=C(c1cccc(F)c1)N1CCC2(CCCN(c3ccc(-c4ccccc4)cc3)C2)CC1`: the Potency was over 11.4 µM in assay [1], 15.8 µM (active) in assay [3] and over 46 µM in assay [6]. Besides, the results for the activity change, negative = inhibition in assay [2] and in assay [4] were 6.64% and -3.55%, respectively. The activity, negative = inhibition in [5] was 1.09%. Also, the Potency result in assay [7], in [8] and in assay [9] was “inactive” throughout. Moreover, the result in assay [10] was inactive.
As to `COc1ccc(NC(=O)N2CCCC3(CCN(C(=O)c4ccc(OC)cc4)CC3)C2)cc1`, the figures for the Potency in assay [1] and in assay [6] were over 11.4 µM and over 46 µM, respectively. Also, the figures for the activity change, negative = inhibition in [2] and in [4] were -11.4% and 0.394%, respectively. Besides, the Potency entry in assay [3], in [7], in assay [8] and in assay [9] was “inactive” in each case. Besides, the activity, negative = inhibition in assay [5] is -3.96%. Besides, the result in [10] was inactive.
Turning to `COC(=O)N1CCC2(CC1)CCN(c1ncccn1)CC2`, the values for the Potency in [1], in [6] and in assay [9] were over 11.4 µM, over 46 µM and 15.8 µM (active), respectively. Moreover, the activity change, negative = inhibition is 3.11% in assay [2] and -23.4% in assay [4]. The Potency result in assay [3], in assay [7], in [8] and in [11] was “inactive” in each case. Besides, in [5], the activity, negative = inhibition is -4.92%. Further, in [10], the outcome was inactive.
Regarding `COc1ccc(Oc2ncc3nc(-c4ccc(Cl)cc4)c(=O)n(C)c3n2)cc1`, the values for the Potency in [1], in [3] and in assay [6] were over 11.4 µM, 0.631 µM (active) and over 46 µM, respectively. Moreover, the activity change, negative = inhibition in assay [2] is -22.1%; in assay [4], -2.12%. In addition, the activity, negative = inhibition in assay [5] is -5.79%. In addition, the Potency result in assay [7], in assay [8] and in assay [9] was “inactive” each time. Also, the result in assay [10] was inactive.
Take `Cn1cccc1C(=O)N1CCC[C@@]2(CCN(Cc3nccs3)C2)C1`: the Potency in assay [1] was over 11.4 µM; in [6] it was over 46 µM. For the same compound, the results for the activity change, negative = inhibition in [2] and in assay [4] were -4.63% and 12.5%, respectively. The Potency result in [3], in assay [7], in assay [8] and in [9] was “inactive” throughout. The activity, negative = inhibition in [5] was 9.2%. In [10], the outcome was inactive.
As for `O=C(Oc1ccccc1)N1CCC2(CC1)CN(c1ncccn1)C2`, the Potency was over 11.4 µM in assay [1], 25.1 µM (active) in [3], over 46 µM in assay [6] and 15.8 µM (active) in assay [9]. In addition, the activity change, negative = inhibition in assay [2] is -11.2%; in assay [4], -7.82%. Also, the activity, negative = inhibition in [5] is -0.184%. The Potency entry in [7], in [8] and in assay [11] was “inactive” in each case. Besides, the outcome in assay [10] was inactive.
As to `O=C(c1cnccn1)N1CCC2(CC1)CCN(c1ccccn1)CC2`, the Potency in assay [1] was over 11.4 µM; in [6], over 46 µM; in assay [9] it was 15.8 µM (active). For the same compound, the activity change, negative = inhibition in assay [2] was -11.4%; in [4], -4.5%. Moreover, the Potency result in [3], in assay [7], in assay [8] and in assay [11] was “inactive” throughout. In addition, in [5], the activity, negative = inhibition is 3.98%. In addition, the outcome in assay [10] was inactive.
As to `O=S(=O)(c1ccccc1)N1CCC2(CCCN(c3cccc(-c4ccccc4)c3)C2)CC1`, the values for the Potency in [1], in assay [6] and in assay [11] were over 11.4 µM, over 46 µM and 3.98 µM (active), respectively. Also, the activity change, negative = inhibition in assay [2] is 7.43%; in assay [4] it was -13.9%. In addition, the Potency result in assay [3], in assay [7], in [8] and in assay [9] was “inactive” in each case. Further, the activity, negative = inhibition in [5] was -0.269%. In addition, the outcome in assay [10] was inactive.
For `O=C(c1ccco1)N1CCC2(CC1)CCN(c1ccc(-c3ccccc3)cc1)CC2`, the Potency in [1] was over 11.4 µM; in [6] it was over 46 µM. The activity change, negative = inhibition is -1.18% in assay [2] and 17.6% in assay [4]. In addition, the Potency result in assay [3], in assay [7], in assay [8] and in [11] was “inactive” in each case. Moreover, the activity, negative = inhibition in assay [5] is -2.58%. Besides, the outcome in assay [10] was inactive.
